From PubChem
DAX1 inh-1: NR0B1 (DAX1) inhibition; P51843; HEK293 Gal4-DAX1 luciferase reporter, luminescence; inhibition, % at 6.75 µM; actives 0.99% (n = 340,000);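 active = inhibition above the mean over all tested compounds plus 3 SD, cut at about 4.2% in these data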;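 also: 0% = DAX1-transfected cells with DMSO and 100% = empty-vector control cells with DMSO; inhibition shows as a rise in luminescence from relieved DAX1 repression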
Target sequence (P51843 207-470 limits assumed): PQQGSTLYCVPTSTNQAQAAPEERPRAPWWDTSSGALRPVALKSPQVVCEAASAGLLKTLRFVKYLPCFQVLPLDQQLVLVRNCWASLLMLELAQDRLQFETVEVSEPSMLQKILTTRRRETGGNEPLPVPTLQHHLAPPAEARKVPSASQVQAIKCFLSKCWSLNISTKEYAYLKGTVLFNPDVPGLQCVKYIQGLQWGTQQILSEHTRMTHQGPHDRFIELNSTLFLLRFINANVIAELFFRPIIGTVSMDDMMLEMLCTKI
DAX1 inh-2: blocks DAX1 repression of SF-1 activated StAR promoter; HEK293T StAR-luciferase reporter, SF-1/DAX-1 repression relief; inhibition, % at 6.8 µM; actives 1.1% (n = 370,000); AID 652010;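 active = inhibition above the mean over all tested compounds plus 3 SD, cut at about 3.6% in these data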;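 also: 0% = DAX-1 cells with DMSO and 100% = cells lacking DAX-1 with DMSO; higher inhibition means more luminescence from relief of DAX-1 repression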
hcDAF-12 act: H. contortus DAF-12 activation, primary screen | HEK293 hcDAF-12 lit1-tk-luc reporter, luminescence; 0% DMSO, 100% Δ7-dafachronic acid | activation, % at 6.8 µM | actives 1.4% (n = 370,000);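 active = activation above the mean of all tested compounds plus 3 SD, cut at about 5.5% in these data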;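 also: 100% = response to 3 µM Δ7-dafachronic acid high control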
ssDAF12 agonist: activators of S. stercoralis DAF-12 nuclear receptor. HEK293 ssDAF-12/GRIP1 lit1-tk-luc reporter, luminescence; % of 3 µM dafachronic acid response. activation, % at 6.8 µM. actives 1% (n = 370,000);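 active = activation above the mean over all tested compounds plus 3 SD, cut at about 0.9% in these data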;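 also: 0% = DMSO-only wells and 100% = 3 µM delta7-dafachronic acid wells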
hgDAF-12 ag: activates the H. glycines DAF-12 receptor ligand-binding domain; HEK293 GAL4-hgDAF12 UAS-luciferase reporter, agonist luminescence; normalized to butyrate control; activation, % at 6.8 µM; actives 1.8% (n = 370,000); AID 687014;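 active = activation above a cutoff set at the mean of all screened compounds plus 3 SD, cut at about 10% in these data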;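 also: 0% = DMSO wells and 100% = sodium butyrate wells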
hgDAF12 ag: confirmation of H. glycines DAF-12 agonists; shares compounds with hgDAF-12 ag; HEK293 GAL4-hgDAF12 luciferase reporter, agonist mode; percent of butyrate response; activation, % at 6.8 µM; actives 80% (n = 3,300); AID 743050;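 active = mean activation over triplicate wells above the hit cutoff derived from the earlier primary screen, cut at about 11% in these data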;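 also: 0% = DMSO low control and 100% = 2 mM sodium butyrate high control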
LXRb DAF12 ctr: LXR-beta agonism as DAF-12 counter-screen | shares compounds with hgDAF-12 ag | HEK293 Gal4-LXR luciferase reporter, 24 h | activation, % at 6.8 µM | 3,300 tested, under 10 active;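 active = mean activation of the triplicate above a set limit carried over from the primary screen, none filed active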
* hit, by the source's call; . = not tested or not shown. This is a sample that favours compounds with a hit; in the whole collection about 4.1% have one here.

SMILES | DAX1 inh-1 | DAX1 inh-2 | hcDAF-12 act | ssDAF12 agonist | hgDAF-12 ag | hgDAF12 ag | LXRb DAF12 ctr
CSCCNC(=O)c1ccc(C(C)(C)C)cc1 | 0 | 3 | 4 | 1.1* | 16* | 16* | 1
COC(=O)C[C@H]1CC[C@H]2[C@H](COc3ccc(NC(=O)C4CCOCC4)cc3C(=O)N2C)O1 | . | 0 | -1 | -1 | 1 | . | .
COC(=O)CCc1sc(Nc2ccccc2)nc1-c1ccc(OC)cc1 | 2 | 2 | 3 | 0 | 14* | 13* | 0
Oc1cc2c(cc1CN1CCc3ccccc3C1)OCO2 | 0 | -1 | 0 | 0 | 1 | . | .
COc1cc(C(=O)Nc2nc3ccccc3[nH]2)ccc1OC(F)F | 1 | 0 | -2 | -1 | 5 | . | .
Cc1cc(OCC(=O)N2CCOCC2)ccc1[N+](=O)[O-] | 5.2* | 2 | 4 | 0 | 15* | 8 | 0
COC(=O)[C@H](CC(C)C)N(CCc1cn(Cc2ccccc2)nn1)S(=O)(=O)c1ccccc1Br | . | -1 | -2 | -1 | -3 | . | .
COC(=O)[C@@]12CCCCC3=C1N(CCC3)C(=O)[C@H]2CC(=O)NCc1cccc(C(F)(F)F)c1 | . | -2 | -2 | -1 | 3 | . | .
